# Measurements taken from the supplement of paper PMC8253809.
# Several values for one entry are separate records, joined by “and”; a condition that tells them apart may be missing. Equal values may be shown once.
# Tests used:
# Assay in all cases: growth inhibition (% activity, log2 RLU normalised to DMSO / staurosporine); higher = more growth inhibition
# Conditions in all cases: 33 µM
# DIPGX29 = test system: DIPGX29 (H3.3 K27M diffuse intrinsic pontine glioma line)
# How it was run: (§1)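 The growth-inhibition value comes from CellTiter-Glo luminescence, log2-transformed, normalised per plate to % activity between solvent and positive control wells, and taken as the median over replicates. Treatment of pHGG cell lines and H9-derived neural stem cells with approved drugs was at a single final concentration of about 33 μM, in triplicate, for 7 days at 37 °C, 5% CO2.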
# DIPGX37 = test system: DIPGX37 (H3.3 K27M diffuse intrinsic pontine glioma line)
# How it was run: as §1
# DIPGX7 = test system: DIPGX7 (H3.3 K27M diffuse intrinsic pontine glioma line)
# How it was run: as §1
# DIPGX9 = test system: DIPGX9 (diffuse intrinsic pontine glioma line)
# How it was run: as §1
# HGGX39 = test system: HGGX39 (paediatric high-grade glioma line)
# How it was run: as §1
# HGGX6 = test system: HGGX6 (H3.3 G34R paediatric high-grade glioma line)
# How it was run: as §1
# HNSC = test system: HNSC
# How it was run: as §1
# SUDIPGIV = test system: SUDIPGIV (diffuse intrinsic pontine glioma line)
# How it was run: as §1
# SUDIPGVI = test system: SUDIPGVI (diffuse intrinsic pontine glioma line)
# How it was run: as §1
# SUDIPGXIII = test system: SUDIPGXIII (diffuse intrinsic pontine glioma line)
# How it was run: as §1
SMILES,growth inhibition (DIPGX29),growth inhibition (DIPGX37),growth inhibition (DIPGX7),growth inhibition (DIPGX9),growth inhibition (HGGX39),growth inhibition (HGGX6),growth inhibition (HNSC),growth inhibition (SUDIPGIV),growth inhibition (SUDIPGVI),growth inhibition (SUDIPGXIII)
O=c1[nH]c(=O)n(C2CCCO2)cc1F (stereo not given),-0.615%,0.56%,-0.536%,-0.0713%,1.51%,-0.669%,-0.796%,-1.49%,-0.356%,-6.49%
CCCCC(=O)O[C@]1(C(=O)CO)[C@@H](C)C[C@H]2[C@@H]3CCC4=CC(=O)C=C[C@]4(C)[C@@]3(F)[C@@H](O)C[C@@]21C,2.95%,4.71%,0.933%,4%,3.19%,1.27%,0.754%,0.551%,2.82%,2.04%
CC12CC3CC(C)(C1)CC(N)(C3)C2,0.0357%,-0.52%,0.741%,1.54%,1.57%,1.17%,-0.299%,0.153%,0.617%,1.06%
COc1ccc(CN(CCN(C)C)c2ccccn2)cc1,-4.36%,-0.213%,-2.04%,-0.968%,2.69%,-3.48%,-2.01%,-2.03%,-1.61%,0.98%
O=C(O)CSCC(=O)NC1CCSC1=O (stereo not given),0.54%,-0.388%,-0.264%,-0.495%,0.576%,-1.19%,-1.48%,0.118%,1.47%,-6.51%
Clc1ccc(C(c2ccccc2Cl)C(Cl)Cl)cc1 (stereo not given),-1.94%,-1.47%,-1.72%,-0.6%,-0.428%,-0.0252%,-1.09%,-1.24%,-1.05%,1.43%
CCC(=O)O[C@]1(C(=O)SCF)[C@H](C)C[C@H]2[C@@H]3C[C@H](F)C4=CC(=O)C=C[C@]4(C)[C@@]3(F)[C@@H](O)C[C@@]21C,0.571%,2.49%,-1.29%,2.53%,0.688%,-0.734%,2.55%,-3.9%,-0.462%,1.22%
C[C@]12CCC(=O)C=C1[C@@H]1C[C@@H]1[C@H]1[C@@H]3[C@@H]4C[C@@H]4[C@@]4(CCC(=O)O4)[C@@]3(C)CC[C@@H]12,0.956%,1.46%,0.0985%,0.611%,2.45%,2.65%,0.782%,0.914%,2.83%,0.882%
Cc1ncc(CO)c(CO)c1O,0.532%,1.29%,0.82%,0.826%,-0.552%,2.21%,1.1%,0.59%,0.153%,-0.917%
C[C@@H](O[C@H]1OCCN(Cc2n[nH]c(=O)[nH]2)[C@H]1c1ccc(F)cc1)c1cc(C(F)(F)F)cc(C(F)(F)F)c1,8.42%,0.0612%,5.7%,4.43%,12.5%,7.33%,8.95%,13.5%,5.21%,10.1%
COc1cc2nc(N(C)CCCNC(=O)C3CCCO3)nc(N)c2cc1OC (stereo not given),0.0156%,1.16%,-0.0243%,0.217%,-0.734%,1.08%,-0.343%,-0.994%,1.28%,1.78%
C[C@@H](O)[C@H]1C(=O)N2C(C(=O)O)=C(S[C@@H]3CN[C@H](CNS(N)(=O)=O)C3)[C@H](C)[C@H]12,0.9%,-1.74%,3.79%,-0.371%,-0.0496%,-2.09%,28.8%,-1.38%,-5.58%,-1.69%
CC#CCn1c(N2CCC[C@@H](N)C2)nc2c1c(=O)n(Cc1nc(C)c3ccccc3n1)c(=O)n2C,-0.103%,-1.17%,-2.97%,-0.000837%,0.6%,-0.836%,-2.39%,-2.46%,-1.81%,-0.213%
CS(=O)(=O)c1ccc(C(=O)Nc2ccc(Cl)c(-c3ccccn3)c2)c(Cl)c1,2.56%,2.2%,3.42%,7.16%,5.46%,2.09%,4.02%,0.0205%,4.38%,-0.808%
CN1CCC(=C2c3ccccc3CCc3cccnc32)CC1,-2.68%,0.139%,0.133%,-1.74%,-1.55%,-5.77%,24.2%,-1.91%,-8.64%,1.19%
CC(=O)[C@H]1CC[C@H]2[C@@H]3C=CC4=CC(=O)CC[C@@]4(C)[C@@H]3CC[C@]12C,-0.886%,4.22%,-0.136%,0.45%,1.86%,-2.88%,6.39%,2.11%,0.865%,-1.05%
C[C@H]1C[C@@H]2[C@H]([C@@H](O)C[C@@]3(C)[C@H]2CC[C@]3(O)C(=O)CO)[C@@]2(C)C=CC(=O)C=C12,-0.195%,0.838%,-1.93%,2.66%,-0.0158%,-2.28%,-1.14%,5.2%,-0.182%,1.59%
O=c1c(-c2ccc(O)cc2)coc2cc(O)ccc12,-1.42%,-0.456%,-0.191%,-0.874%,1.36%,-0.307%,-2.12%,-0.853%,-1.44%,0.974%
Cc1cnc(C(=O)O)c[n+]1[O-],1.49%,2.38%,1.7%,5.6%,1.15%,2.68%,3.09%,1.14%,1.26%,0.57%
COc1cc2ncnc(Nc3ccc(F)c(Cl)c3)c2cc1OCCCN1CCOCC1,3.09%,-0.0268%,1.03%,-0.279%,1.46%,4.13%,-1.23%,-5.34%,-6.03%,0.759%
CN[C@@H]1[C@H](O)[C@H](NC)[C@H]2O[C@@]3(O)C(=O)C[C@@H](C)O[C@H]3O[C@@H]2[C@H]1O,1.24%,1.47%,0.532%,2.81%,1.18%,-0.547%,3.02%,0.676%,2.4%,0.316%

SMILES,growth inhibition (DIPGX29),growth inhibition (DIPGX37),growth inhibition (DIPGX7),growth inhibition (DIPGX9),growth inhibition (HGGX39),growth inhibition (HGGX6),growth inhibition (HNSC),growth inhibition (SUDIPGIV),growth inhibition (SUDIPGVI),growth inhibition (SUDIPGXIII)
CC(=O)OCC(=O)[C@@]1(O)CC[C@H]2[C@@H]3CCC4=CC(=O)C=C[C@]4(C)[C@H]3[C@@H](O)C[C@@]21C,2.24%,0.724%,2.19%,3.92%,5.57%,2.03%,1.11%,2.53%,-1.15%,2.13%
CN(C)[C@@H](CCOc1cccc2ccccc12)c1ccccc1,10.6%,0.861%,6%,3.36%,5.09%,0.0424%,67.5%,3.4%,-2.24%,0.415%
CCCCCCCCCC(=O)N[C@@H](Cc1c[nH]c2ccccc12)C(=O)N[C@@H](CC(N)=O)C(=O)N[C@@H](CC(=O)O)C(=O)N[C@@H]1C(=O)NCC(=O)N[C@@H](CCCN)C(=O)N[C@@H](CC(=O)O)C(=O)N[C@H](C)C(=O)N[C@@H](CC(=O)O)C(=O)NCC(=O)N[C@H](CO)C(=O)N[C@@H]([C@H](C)CC(=O)O)C(=O)N[C@@H](CC(=O)c2ccccc2N)C(=O)O[C@@H]1C,-2.71%,-1.3%,-0.801%,-2.61%,-1.25%,-2.93%,-6.45%,-2.57%,-3.09%,-1.13%
CNCCCC12CCC(c3ccccc31)c1ccccc12,-1.06%,-0.189%,1.34%,-1.84%,-0.798%,-0.808%,27.6%,-1.99%,-4.58%,0.908%
CCCCNc1ccc(C(=O)OCCN(C)C)cc1,-1.31%,-0.907%,0.627%,-0.979%,5.11%,4.5%,0.385%,-0.481%,-2.2%,1.02%
CCCN[C@H]1CCc2nc(N)sc2C1,-1.19% and -0.0554%,-0.814% and -5.15%,-0.691% and -0.331%,-0.203% and -1.15%,-0.555% and -2.37%,3.71% and 0.0769%,-2.69% and 0.0733%,-0.717% and -1.61%,-0.616% and -4.53%,-6.77% and -0.361%
CCOc1ccc(NC(C)=O)cc1,1.41%,1.55%,3.09%,2.76%,2.76%,-0.142%,47.6%,2.49%,-4.96%,1.58%
Cc1cc(N)c2ccccc2[n+]1CCCCCCCCCC[n+]1c(C)cc(N)c2ccccc21,39.6%,46.2%,35.4%,41.1%,55.5%,36.2%,57.8%,50%,50.9%,52.5%
Cc1c(NC(=O)c2cccnc2)c(=O)n(-c2ccccc2)n1C,2.04%,3.56%,2.88%,1.83%,2.64%,2.09%,2.9%,1.6%,5.52%,-1.54%
C=C1/C(=C\C=C2/CCC[C@]3(C)[C@@H]([C@H](C)/C=C/[C@H](C)C(C)C)CC[C@@H]23)C[C@@H](O)C[C@@H]1O,0.433%,1.95%,5.3%,2.6%,3.71%,2.65%,3.33%,0.335%,1.4%,1.03%
CC(C(=O)O)c1ccc2c(c1)[nH]c1ccc(Cl)cc12 (stereo not given),-0.444%,-0.934%,0.549%,-0.825%,-0.747%,0.65%,-2.15%,-2.81%,-0.161%,-6.63%
CSc1ccc2c(c1)N(CCC1CCCCN1C)c1ccccc1S2 (stereo not given),1.58%,0.408%,-0.0552%,-0.344%,2.69%,-0.282%,7.39%,0.193%,-0.552%,0.0949%
CCCCCCCCCC(=O)NC1C(Oc2c3cc4cc2Oc2ccc(cc2Cl)C(OC2OC(CO)C(O)C(O)C2NC(C)=O)C2NC(=O)C(NC(=O)C4NC(=O)C4NC(=O)C(Cc5ccc(c(Cl)c5)O3)NC(=O)C(N)c3ccc(O)c(c3)Oc3cc(O)cc4c3)c3ccc(O)c(c3)-c3c(OC4OC(CO)C(O)C(O)C4O)cc(O)cc3C(C(=O)O)NC2=O)OC(CO)C(O)C1O (stereo not given),-0.31%,0.115%,0.155%,0.4%,-1.12%,-0.793%,0.958%,-1.1%,0.462%,2.06%
Oc1ccc(OCc2ccccc2)cc1,2.78%,-1.94%,5.44%,2.61%,1.21%,1.02%,10.9%,-2.99%,-1.42%,-1.26%
Nc1ncn([C@H]2C[C@H](O)[C@@H](CO)O2)c(=O)n1,2.35%,0.227%,3.51%,4.93%,4.99%,3.19%,27.6%,5.46%,2.19%,1.68%
CCOC(=O)N1CCC(=C2c3ccc(Cl)cc3CCc3cccnc32)CC1,2.36%,3.66%,1.58%,1.03%,1.57%,1.37%,5.38%,3.97%,1.47%,0.514%
CCN[C@@H]1C[C@H](N)[C@@H](O[C@H]2OC(CN)=CC[C@H]2N)[C@H](O)[C@H]1O[C@H]1OC[C@](C)(O)[C@H](NC)[C@H]1O,0.443%,3.8%,2.72%,2.1%,2.39%,-0.182%,8.55%,3.28%,2.97%,2.03%
O=C([O-])[C@H](O)[C@@H](O)[C@H](O)[C@H](O)CO.[Na+],0.856%,4.24%,2.56%,1.18%,1.7%,0.0619%,3.09%,1.5%,2.94%,-0.611%
COc1c(C)c2c(c(O)c1C/C=C(\C)CCC(=O)OCCN1CCOCC1)C(=O)OC2,17.5%,14.5%,10.6%,15.1%,17.2%,15.1%,65.5%,8.44%,8.42%,7.66%
Nc1nnc(-c2cccc(Cl)c2Cl)c(N)n1,-0.42%,-0.569%,-0.114%,-0.0846%,0.648%,0.473%,0.358%,-1.97%,0.284%,0.73%
